From PubChem BioAssay
proKLK7 act – proKLK7 (human) activation, primary screen; P49862; purified proKLK7, EDANS-DABCYL substrate fluorescence; 100% is mature enzyme control, 0% vehicle; activation, % at 7 µM; hit rate 0.9% among 370,000;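 active means activation above the mean of all tested compounds plus 3 SD, computed per campaign excluding outliers beyond control limits, cut at about 13% in these data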
Neddylation inh – inhibitors of human cullin neddylation. P61081+Q13564. TR-FRET cullin neddylation, biochemical. calls only at 25 µM. hit rate 0.58% among 360,000; in the data active means inhibition above about 36%
LEDGF integ inh – blocks HIV-1 LEDGF/p75-dependent DNA integration. TR-FRET IN-LEDGF/p75 DNA integration, Eu/Cy5. inhibition, % at 3.7 µM. hit rate 0.64% among 370,000. AID 743269;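 active means inhibition above the screen-wide mean plus 3 SD, cut at about 13% in these data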;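 further: signal is the Cy5 over europium emission ratio at 671 and 618 nm; 0% = plate median of compound wells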
Rin1 Abl inh – human Rin1-Abl interaction inhibition; P00519+Q13671; TR-FRET Rin1/Abl binding, biochemical; inhibition, % at 7.35 µM; hit rate 0.4% among 360,000; in the data active means inhibition above about 5%, passing the limit was not always enough
UHRF1 binding – blocks human UHRF1 binding to methylated DNA; Q96T88; UHRF1 binding to methylated oligo, TR-FRET; inhibition, % at 4.4 µM; hit rate 0.75% among 370,000; in the data active means inhibition above about 21%;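 further: UHRF1 SRA domain binding a hemimethylated CpG hairpin DNA probe; 0% = median of test compound wells and 100% = reference inhibitor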
MBD2 inh – inhibitors of human MBD2 binding to methylated oligonucleotide; Q9UBB5; TR-FRET; inhibition, % at 4.4 µM; hit rate 0.31% among 370,000; in the data active means inhibition above about 13%
proKLK7 act conf – confirmation of human kallikrein-7 zymogen activators. shares compounds with proKLK7 act. purified proKLK7, EDANS-DABCYL substrate fluorescence; scaled: vehicle 0, mature enzyme 100. activation, % at 7 µM. hit rate 68% among 3,200. AID 686949;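 active means activation, as change over the incubation, above the mean of all tested compounds plus 3 SD, cut at about 13% in these data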
EDANS-DABCYL int – counter-screen for kallikrein-7 activators: EDANS-DABCYL optical interference. shares compounds with proKLK7 act. EDANS-DABCYL substrate fluorescence interference, no enzyme, 4 h; solvent 0%, active enzyme control 100%. activation, % at 7 µM. hit rate 80% among 3,200. AID 686952;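 active means activation above the all-compound mean plus 3 SD, ignoring values outside control-based bounds, cut at about 4.8% in these data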;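 further: value is the 4 h activation minus the activation read at time zero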
K7 EDANS ctr – optically interferes with EDANS-DABCYL fluorescence, kallikrein-7 activator counter-screen; shares compounds with proKLK7 act; EDANS-DABCYL peptide fluorescence interference, no enzyme; EC50, µM; hit rate 20% among 250;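 active means compounds that raise the fluorescence signal in this interference counterscreen, with EC50 at or below 10 µM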;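 further: intact quenched peptide substrate alone read at 355 nm excitation and 520 nm emission; signal is fluorescence gain from T0 to T4 after four hours at room temperature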
* hit, by the source's call; i = inactive; . = not tested or not shown; + = active, no number. Hits are enriched below; roughly 3.1% of the tested compounds scored in any of these assays.

SMILES | proKLK7 act | Neddylation inh | LEDGF integ inh | Rin1 Abl inh | UHRF1 binding | MBD2 inh | proKLK7 act conf | EDANS-DABCYL int | others
Cc1nc2nc(CCNS(=O)(=O)c3ccc(Cl)cc3)cn2nc1C | 24* | . | -1 | -1 | -2 | -2 | 75* | 75*
COc1ccc(C2c3[nH]c4ccccc4c3CCN2CCCn2cccn2)c(C)c1C (configuration not stated) | 27* | . | -7 | -3 | 1 | 3 | 19* | 20*
COc1ccccc1NC(=O)COC(=O)c1[nH]c(=O)[nH]c(=O)c1N | 84* | i | 1 | 1 | 6 | 4 | 120* | 121*
Cc1ccccc1CSCC1Nc2ccc(C(=O)NCCc3ccccc3)cc2NC1=O (configuration not stated) | 1 | i | 2 | -3 | -8 | 2 | . | .
CC1(C)Oc2ccc3ccc(=O)oc3c2C(/C=N/O)C1=O (configuration not stated) | 27* | i | 2 | 2 | 2 | -4 | 17* | 18*
COc1cc(NC(=O)c2cccs2)c(OC)cc1NC(=O)CCC(=O)Nc1ccc(C)cc1 | 123* | i | 1 | 1 | -2 | -3 | -11 | 1
CCCC(=O)Nc1ccc(C(=O)NNC(=O)c2ccco2)cc1 | 0 | i | -3 | 2 | -1 | 1 | . | .
CC(C)N(C(=S)Nc1ccc(S(=O)(=O)N2CCOCC2)cc1)c1ccccc1 | 0 | i | -1 | -1 | -1 | -1 | . | .
CCOC(=O)[C@@]12CCCC=C1N(CCc1ccc(Cl)cc1)C(=O)[C@H]2CC(=O)NCCc1ccccc1OC | 0 | . | 6 | . | -2 | -6 | . | .
NC(=O)COc1ccc2cc(-c3ccccc3)c(=O)oc2c1 | 59* | . | -1 | -2 | 0 | -4 | 63* | 64*
COc1ccccc1-c1cc2nc(C)cc(C)n2n1 | 0 | . | -3 | -3 | -1 | 2 | . | .
COc1ccc(C(=O)n2cc(C(=O)c3cc(C)ccc3O)cn2)cc1OC | 21* | + | 1 | -2 | -2 | 6 | 55* | 49*
Cc1coc2c1c(C)cc1oc(=O)c(CC(=O)N[C@@H](C)C(=O)O)c(C)c12 | 29* | . | 2 | 2 | -3 | -7 | 24* | 27*
COc1ccc(-c2ccnc3cc(C(=O)O)nn23)cc1 | 13* | + | -4 | 1 | -1 | -1 | 34* | 32*
CCOC(=O)c1c(C)[nH]c(C(=O)OCC(=O)Nc2cccnc2Cl)c1C | 0 | i | -5 | 6 | 1 | 0 | . | .
Fc1ccc(-c2nc3cnccn3c2NC2CCCC2)cc1 | 58* | . | 1 | -2 | 2 | 0 | 63* | 4 | K7 EDANS ctr=>70
CCc1ccc2nc3nc(C)cc(C)c3c(N)c2c1 | 32* | . | 0 | -7 | 22* | 3 | 32* | 40*
COc1ccccc1S(=O)(=O)N(C)C[C@H]1OCc2cnnn2CCCC(=O)N([C@H](C)CO)C[C@@H]1C | 0 | i | 4 | 4 | -1 | -1 | . | .
O=C(c1cccc(NS(=O)(=O)c2ccccc2)c1)N1CCCC1 | -1 | i | 0 | -1 | -1 | 1 | . | .
CCn1c(CSc2nc(C)cc(C)n2)nnc1SCC(=O)N1CCCc2ccccc21 | -1 | i | -1 | -4 | 2 | -2 | . | .
C(=N\NCc1ccccc1)/c1ccc2ncccc2c1 | 0 | i | -1 | 0 | 0 | 4 | . | .
Nc1ccccc1SCC1CSc2nc3ccccc3c(=O)n21 (configuration not stated) | 0 | i | -1 | 4 | -1 | -6 | . | .
O/N=C1/CCc2cccc3cccc1c23 | -7 | i | 3 | -3 | -3 | 0 | . | .
Cc1cnc(-c2nnc(N(C)C(=O)C3CCOC3)s2)cn1 (configuration not stated) | 31* | i | 3 | 6 | 0 | -5 | 43* | 46*
CN(CCC#N)C(=O)COC(=O)c1ccccc1OCc1ccccc1Cl | 0 | i | 8 | 2 | 2 | -5 | . | .
SMILES | proKLK7 act | Neddylation inh | LEDGF integ inh | Rin1 Abl inh | UHRF1 binding | MBD2 inh | proKLK7 act conf | EDANS-DABCYL int | others
O=C(COc1ccc2c3c(c(=O)oc2c1)CCC3)NCCN1CCOCC1 | 0 | i | 0 | 1 | 0 | 1 | . | .
Cc1cc(=O)oc2cc(OCC(=O)N3CCOCC3)c(Cl)cc12 | 18* | . | -3 | 0 | -1 | 1 | 33* | 24* | K7 EDANS ctr=>70
COc1cc(N/C(N)=N/c2nc(C)cc(C)n2)cc(OC)c1 | 14* | i | -1 | -1 | 4 | -2 | 0 | 0
COc1ccc([N+](=O)[O-])cc1NC(=O)CSc1nc(C)c(C)c(C)n1 | 0 | i | 0 | -3 | 0 | 0 | . | .
Cc1ccc(S(=O)(=O)NN2C(=O)c3ccccc3NC2C)cc1 (configuration not stated) | 39* | . | -9 | 0 | 7 | 3 | 11 | 11*
COc1ccc(OC)c(/C=N/NC(=O)C(=O)N2CCCCCC2)c1 | 51* | i | 2 | 1 | -4 | -1 | 48* | 45*
CC(C)c1ccc(/C=C2\Oc3c(ccc(O)c3CN3CCN(C)CC3)C2=O)cc1 | 38* | i | 4 | -2 | -6 | -6 | -16 | -26
CCOC(=O)C1CCN(C(=O)CN(c2ccc3c(c2)OCCO3)S(C)(=O)=O)CC1 | 0 | i | 3 | 0 | -6 | 3 | . | .
CC(=O)Nc1ccc(S(=O)(=O)Nc2nc3ccccc3nc2-n2ccc(=NC(=O)c3ccccc3)cc2)cc1 | 39* | i | -8 | -2 | -2 | 1 | 40* | 16* | K7 EDANS ctr=i
Nc1ccc2c(c1)C(=O)c1ccccc1-2 | 0 | i | -4 | -12 | -16 | -21 | . | .
CCSc1nc2[nH]ncc2c(=O)[nH]1 | 0 | i | -1 | -2 | 0 | -1 | . | .
O=C(COc1ccc2cc(-c3ccccc3)c(=O)oc2c1)NCC1CCC(C(=O)O)CC1 (configuration not stated) | 21* | i | 0 | 3 | -3 | 1 | 60* | 72*
Cc1ccsc1C1Nc2ccccc2-c2nc3ccccc3n21 (configuration not stated) | 63* | . | -7 | -2 | 3 | -3 | -21 | -19
